Data taken from PubChem BioAssay (NCI).
About 83,000 compounds went through this panel and 20% of them were active in at least one assay; those are over-represented in the sample as a whole.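 48-hour exposure, single concentration, 96-well plates; percent growth endpoint where 0 means no net growth. Active: below 10.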 Unmarked numbers belong to inactive results. Active and inactive are the calls of the source.

Assays:
Assay in all cases: NCI-60 one-dose screen, 48 h (100 = growth as untreated, 0 = no growth, -100 = all killed)
Conditions in all cases: 10 µM unless noted
[1] = test system: HCT-15 colon
[2] = test system: HT29 colon
[3] = test system: SNB-75 CNS
[4] = test system: SNB-19 CNS
[5] = test system: U251 CNS
[6] = test system: PC-3 prostate
[7] = test system: UACC-62 melanoma
[8] = test system: LOX IMVI melanoma
[9] = test system: SK-MEL-28 melanoma
[10] = test system: SK-MEL-2 melanoma
[11] = test system: EKVX NSCLC
[12] = test system: SN12C renal
[13] = test system: UO-31 renal
[14] = test system: TK-10 renal
[15] = test system: ACHN renal
[16] = test system: CAKI-1 renal
[17] = test system: CCRF-CEM leukemia
[18] = test system: MOLT-4 leukemia
[19] = test system: A498 renal

| SMILES | growth [1] | growth [2] | growth [3] | growth [4] | growth [5] | growth [6] | growth [7] | growth [8] | growth [9] | growth [10] | growth [11] | growth [12] | growth [13] | growth [14] | growth [15] | growth [16] | growth [17] | growth [18] | growth [19] |
| --- | --- | --- | --- | --- | --- | --- | --- | --- | --- | --- | --- | --- | --- | --- | --- | --- | --- | --- | --- |
| OCC(O)c1nc2ccc3[nH]ncc3c2c2c1CCCC2 (configuration not stated) | 5.03% (active) | 9.08% (active) | -60.8% (active) | 7.63% (active) | 7.68% (active) | 9.74% (active) | -8.7% (active) | 2.42% (active) | -3.58% (active) | 9.63% (active) | 5.55% (active) | 11.8% | 7.51% (active) | 4.51% (active) | 4.18% (active) | 7.54% (active) | 6.71% (active) | 1.37% (active) |  |
| CC1=C[C@H]2c3c(c(O)c(O)c4oc(-c5ccccc5)cc(=O)c34)[C@H](c3cc(O)c(O)c4oc(-c5ccccc5)cc(=O)c34)[C@H]2C(C)(C)C1 | 11.3% | 9.18% (active) | -8.01% (active) | 11.9% | 2.66% (active) | 5.35% (active) | -46.3% (active) | -86.5% (active) | 8% (active) | -3.08% (active) | 14.5% | 1.79% (active) | -50.2% (active) | 28.4% | 2.25% (active) | -27% (active) | 4.65% (active) | 5.24% (active) |  |
| O=C1c2ccccc2OC=C(c2ccccc2)N1CCCCNc1ccc(S(=O)(=O)Nc2ncccn2)cc1 | 96.1% | 100% | 80% | 101% | 91.1% | 76.4% | 86.8% | 92.7% | 108% | 99.1% | 90% | 99.1% | 85.7% | 96.6% | 100% |  | 75.6% |  | 80.2% |
| Cc1nn(-c2cc(=O)[nH]c3ccccc23)c(N)c1C#N | 106% | 107% | 82.4% | 102% | 99% | 96% | 99.2% | 98.4% | 109% | 103% | 96.3% | 101% | 67.5% | 112% | 101% | 87.5% | 102% | 106% |  |
| CCOC(=O)c1c(C(=O)OCC)c2cc(-c3ccn4c(C(=O)c5ccccc5)c(C(=O)OCC)c(C(=O)OCC)c4c3)ccn2c1C(=O)c1ccccc1 | 95.6% | 97.3% | 84.1% | 100% | 99.7% | 80.6% | 85.2% | 85.1% | 113% | 89.8% | 90.4% | 93.6% | 66.6% | 112% | 96.3% |  | 72.9% | 68.1% | 86.8% |
| CN1CCN(c2nc(NCCCNc3ccnc4cc(Cl)ccc34)c3ccccc3n2)CC1 | 52.7% | 6.44% (active) | 79.6% | 45.4% | 2% (active) | 43.4% | -65.7% (active) | -43.8% (active) | -48.5% (active) | 80.7% | 77.3% | 57.2% | 37.3% | 116% | 50% |  | 18.6% | 18.6% | 72.1% |
| FC(F)(F)Oc1ccc2nc3nc4ccc[nH]c4cc3c2c1 | 87% | 73.9% | 61.7% | 58.3% | 65.6% | 80% | 81% | 80% | 94.6% | 98% | 62.8% | 87.5% | 61.8% | 64.7% | 56.4% |  |  | 68.9% | 98.1% |
| COc1cc(-c2nn(-c3ccc(Br)cc3)cc2C(=O)O)ccc1O | 103% | 101% | 92.2% | 103% | 109% | 97.2% | 109% | 102% | 119% | 83.1% | 87.2% | 109% | 82.4% | 125% | 112% |  | 90.1% | 78.7% | 107% |
